# Assay results: PubChem BioAssay (EPA / NIEHS)
# Records with an inconclusive call do not appear. Calls of active or inactive are those of the source. The calls were made as follows: active = hit-call score of the fitted dose curve at least 0.9, where 1 is the maximum; inconclusive = response in the unintended direction; inactive = score below 0.9.
# Legend:
# NCBI gene 100848466 = experiment: NVS_NR_bPR: NovaScreen (NVS) Nuclear Receptor Binding Assay for bovine Progextron Receptor (PR) (AID 2283343);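 as to AC50: actives lower bound radioligand signal below DMSO meaning displacement of the label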
# Procedure, shortened: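 Scintillation counts of bound radioligand were read 18 hours after chemical addition to membranes extracted from bovine uterus. Displacement was scored as loss of signal relative to DMSO controls. Screening began at 25 uM in duplicate.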
# [1] = biological target: human Constitutive Androstane Receptor (CAR), NR1I3 (gene 9970) (UniProt Q14994); experiment: NVS_NR_hCAR_Antagonist: NovaScreen (NVS) Nuclear Receptor Binding Assay for human Constitutive Androstane Receptor Antagonism (CAR) (AID 2283344)
# Chain of human Constitutive Androstane Receptor (CAR), NR1I3 (gene 9970) (Q14994 whole entry, looked up): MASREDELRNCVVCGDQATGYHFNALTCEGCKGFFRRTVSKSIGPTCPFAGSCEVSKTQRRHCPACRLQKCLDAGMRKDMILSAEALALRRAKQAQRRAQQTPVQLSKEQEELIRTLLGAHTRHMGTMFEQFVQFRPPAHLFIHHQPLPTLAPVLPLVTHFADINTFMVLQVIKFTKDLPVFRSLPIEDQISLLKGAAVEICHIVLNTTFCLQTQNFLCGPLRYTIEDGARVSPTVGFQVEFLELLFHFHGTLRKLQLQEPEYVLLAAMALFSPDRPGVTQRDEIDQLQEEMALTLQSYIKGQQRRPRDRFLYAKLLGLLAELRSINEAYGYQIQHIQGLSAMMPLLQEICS
# Procedure, shortened: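 Single 25 uM duplicate primary screen, with concentration-series follow-up on actives. Cell-free binding format run in antagonist mode, TR-FRET signal taken 1 h post-dose; activity is signal loss relative to DMSO.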
# [2] = biological target: Bile acid receptor (Homo sapiens) (UniProt Q96RI1); experiment: NVS_NR_hFXR_Antagonist: NovaScreen (NVS) Nuclear Receptor Binding Assay for human Farnesoid X Receptor Antagonism (FXR) (AID 2283350)
# Chain of Bile acid receptor (Homo sapiens) (Q96RI1 whole entry, looked up): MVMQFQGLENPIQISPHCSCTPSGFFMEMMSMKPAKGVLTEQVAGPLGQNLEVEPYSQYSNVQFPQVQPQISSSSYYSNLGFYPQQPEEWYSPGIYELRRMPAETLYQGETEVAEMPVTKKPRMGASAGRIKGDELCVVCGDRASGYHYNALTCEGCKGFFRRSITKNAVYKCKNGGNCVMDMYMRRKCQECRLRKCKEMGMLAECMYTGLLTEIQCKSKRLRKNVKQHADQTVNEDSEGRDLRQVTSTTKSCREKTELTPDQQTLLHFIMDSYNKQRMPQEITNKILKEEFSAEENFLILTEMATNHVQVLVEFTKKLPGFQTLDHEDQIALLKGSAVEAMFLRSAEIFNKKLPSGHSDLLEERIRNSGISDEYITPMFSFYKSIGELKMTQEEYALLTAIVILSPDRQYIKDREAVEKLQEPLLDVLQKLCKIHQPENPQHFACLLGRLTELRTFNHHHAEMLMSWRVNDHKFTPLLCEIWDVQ
# Procedure, shortened: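 Antagonist-format time-resolved FRET binding assay with extracted human receptor protein, read 1 hour after compound addition. Compounds first screened at 25 uM in duplicate, then actives tested in concentration series, with loss of signal relative to DMSO.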
# [3] = test system: guinea pig Histamine Receptor (H2), gene 100729734; experiment: NVS_GPCR_gH2: NovaScreen (NVS) G Protein-Coupled Receptor Assay for guinea pig Histamine Receptor (H2) (AID 2283342)
# Procedure, shortened: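 Guinea pig striatal membrane preparation with specific radioligand; bound counts measured by filtration and scintillation 1 h post-dosing, DMSO as baseline. Chemicals passing a 25 uM duplicate screen were titrated to a 50 uM maximum.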
# [4] = biological target: bovine Estrogen Receptor (ER), ESR1 (gene 407238) (UniProt P49884); experiment: NVS_NR_bER: NovaScreen (NVS) Nuclear Receptor Binding Assay for bovine Estrogen Receptor (ER) (AID 2283345);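 also: actives lower the bound radioligand count which means they displace the ER ligand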
# Chain of bovine Estrogen Receptor (ER), ESR1 (gene 407238) (P49884 whole entry, looked up): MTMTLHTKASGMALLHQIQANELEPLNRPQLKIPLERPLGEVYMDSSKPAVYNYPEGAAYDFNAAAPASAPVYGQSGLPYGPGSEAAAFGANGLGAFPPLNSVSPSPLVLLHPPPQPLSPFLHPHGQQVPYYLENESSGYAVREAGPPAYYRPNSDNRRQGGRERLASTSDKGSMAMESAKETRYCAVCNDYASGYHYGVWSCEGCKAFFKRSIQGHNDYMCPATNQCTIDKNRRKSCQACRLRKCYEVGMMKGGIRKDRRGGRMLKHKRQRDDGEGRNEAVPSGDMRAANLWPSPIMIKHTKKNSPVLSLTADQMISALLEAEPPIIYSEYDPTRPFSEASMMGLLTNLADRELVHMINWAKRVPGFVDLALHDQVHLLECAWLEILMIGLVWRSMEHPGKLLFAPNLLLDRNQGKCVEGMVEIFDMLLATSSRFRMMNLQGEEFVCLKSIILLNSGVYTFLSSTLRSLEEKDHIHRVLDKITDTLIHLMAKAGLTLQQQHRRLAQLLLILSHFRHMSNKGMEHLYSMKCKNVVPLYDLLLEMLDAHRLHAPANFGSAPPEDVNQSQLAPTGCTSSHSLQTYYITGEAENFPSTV
# Description: (§1) NVS_NR_bER is a biochemical, single-readout assay that uses extracted gene-proteins from Bovine uterine membranes in a tissue-based cell-free assay. Measurements were taken 18 hours after chemical dosing in a 96-well plate.NVS_NR_bER is one of one assay component(s) measured or calculated from the NVS_NR_bER assay. It is designed to make measurements of radioligand binding, a form of binding reporter, as detected with scintillation counting signals by Lysate-based radiodetection technology.Data from the assay component NVS_NR_bER was analyzed into 1 assay endpoint. This assay endpoint, NVS_NR_bER, was analyzed in the positive analysis fitting direction relative to DMSO as the negative control and baseline of activity. […] Furthermore, this assay endpoint can be referred to as a primary readout, because the performed assay has only produced 1 assay endpoint. […]
# (§2) Binding assays used specific radioligands (tritiated, iodinated) with non-radioactive competitive displacement ligands in agonist or antagonist protocols (as indicated) and various reference compounds and inhibitors to titrate specific binding to receptors and transporters. Most enzyme assays (CYPs, kinases, phosphatases, proteases, HDACs) used recombinant protein and specific substrates (fluorescence mostly, some colorimetric and radioactive) and inhibitors, followed by a biochemical separation of substrate and product. […]
# [5] = biological target: Estrogen receptor (Homo sapiens) (UniProt P03372); experiment: OT_ER_ERaERa_1440: Odyssey Thera (OT) 24-hour HEK293T Protein-Complementation Assay for Estrogen Receptor-alpha/-alpha Homodimer (AID 2283349);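 also: hits raise fluorescence above DMSO for agonists and antagonists alike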
# Chain of Estrogen receptor (Homo sapiens) (P03372 whole entry, looked up, the tested form may be a part): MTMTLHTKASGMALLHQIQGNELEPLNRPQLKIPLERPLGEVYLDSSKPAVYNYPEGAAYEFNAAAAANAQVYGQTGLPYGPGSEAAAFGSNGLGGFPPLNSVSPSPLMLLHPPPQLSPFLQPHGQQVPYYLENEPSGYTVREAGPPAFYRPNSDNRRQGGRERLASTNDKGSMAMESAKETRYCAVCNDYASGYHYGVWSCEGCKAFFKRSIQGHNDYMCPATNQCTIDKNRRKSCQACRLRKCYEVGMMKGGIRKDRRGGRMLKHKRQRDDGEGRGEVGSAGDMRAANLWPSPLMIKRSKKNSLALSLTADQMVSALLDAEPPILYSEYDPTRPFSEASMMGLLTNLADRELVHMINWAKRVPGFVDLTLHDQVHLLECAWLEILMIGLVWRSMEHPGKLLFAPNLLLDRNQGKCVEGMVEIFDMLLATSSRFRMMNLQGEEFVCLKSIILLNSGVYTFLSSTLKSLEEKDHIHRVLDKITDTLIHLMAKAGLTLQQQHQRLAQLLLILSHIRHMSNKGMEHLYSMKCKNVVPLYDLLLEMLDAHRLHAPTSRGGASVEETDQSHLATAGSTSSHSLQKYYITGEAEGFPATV
# Procedure, shortened: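 Cells (HEK293T) carrying the fragment-tagged ERα LBD (aa 310-547) pair are treated with chemical for 24 hours. Nuclear and/or cytoplasmic fluorescence is then quantified on a laser scanning cytometer. Activity is scored as signal gain against DMSO.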
# [6] = biological target: Estrogen receptor (Homo sapiens) (UniProt P03372); experiment: OT_ER_ERaERa_0480: Odyssey Thera (OT) 8-hour HEK293T Protein-Complementation Assay for Estrogen Receptor-alpha/-alpha Homodimer (AID 2283351);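 also: rise in fluorescence from reassembled reporter fragments on ERα LBD homodimer in nucleus or whole cell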
# Description: OT_ER_ERaERa_0480 is a cell-based assay that uses HEK293T, a human kidney cell line, with measurements taken at 8 hours after chemical dosing in a 384-well plate.OT_ER_ERaERa_0480 is one of one assay component(s) measured or calculated from the OT_ER_ERaERa_0480 assay. It is designed to make measurements of protein fragment complementation, a form of binding reporter, as detected with fluorescence intensity signals by Protein-fragment Complementation technology.Data from the assay component OT_ER_ERaERa_0480 was analyzed into 1 assay endpoint. This assay endpoint, OT_ER_ERaERa_0480, was analyzed in the positive analysis fitting direction relative to DMSO as the negative control and baseline of activity. Using a type of binding reporter, measures of receptor for gain-of-signal activity can be used to understand the binding at the pathway-level as they relate to the gene ESR1. Furthermore, this assay endpoint can be referred to as a primary readout, because the performed assay has only produced 1 assay endpoint. To generalize the intended target to other relatable targets, this assay endpoint is annotated to the nuclear receptor intended target family, where the subfamily is steroidal.
# Protein-fragment complementation assay, or PCA, is a method for the identification and quantification of protein-protein interactions. In the PCA, the proteins of interest ("bait" and "prey") are each covalently linked to fragments of a third protein (e.g. DHFR, which acts as a "reporter"). Interaction between the bait and the prey proteins brings the fragments of the reporter protein in close proximity to allow them to form a functional reporter protein whose activity can be measured. The OT ER alpha / ER alpha assay is a homodimer PCA of the ligand binding domain (amino acids 310-547) of human ER alpha stably expressed in HEK293T cells. […] Fluorescent signal in the basal state of the assay is very low and is primarily punctuate and cytoplasmic. Modulation of this assay is quantified as an increase in mean fluorescence intensity in the nucleus (for agonists) or in the nucleus and cytoplasm (antagonists) relative to vehicle controls, and can be quantified on a high content imaging device or a laser scanning cytometer. The latter instrument is favored for this assay because of the rapid mode of data acquisition, the ability to acquire data from the entire cell population in a well (as opposed to a fraction of the well on the high content devices) and the larger dynamic range typically achieved with this instrument. To assess sensitivity of the ER alpha/ER alpha LBD assay to ligand, cells were treated with the ER agonist 17 beta-estradiol (E2) in 10-point concentration- response format for 8 hours and monitored response on a laser scanning plate cytometer (Acumen eX3; TTP Lab Tech).
# [7] = biological target: Estrogen receptor (Homo sapiens) (UniProt P03372); experiment: NVS_NR_hER: NovaScreen (NVS) Nuclear Receptor Binding Assay for human Estrogen Receptor (ER) (AID 2283348)
# Description: as §1, with “NVS_NR_hER” for “NVS_NR_bER”, “MCF7” for “Bovine uterine membranes”, “a” for “a tissue-based”, “plate.NVS_NR_hER” for “plate.NVS_NR_bER”, “NVS_NR_hER,” for “NVS_NR_bER,”
# as §2
# [8] = biological target: rat Glutamate, MK-801 Agonist Site (GluNMDA_MK801), Grin1 (gene 24408) (UniProt P35439); experiment: NVS_LGIC_rGluNMDA_MK801_Agonist: NovaScreen (NVS) Ligand-Gated Ion Channel Assay for rat Glutamate, MK-801 Agonist Site (GluNMDA_MK801) (AID 2283340)
# Procedure, shortened: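 Rat forebrain membrane preparation; MK-801-site radioligand binding read by filtration and scintillation after 1.5 h. Single-point 25 uM duplicate screen, followed by singleton concentration series to 50 uM max; DMSO baseline.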
smiles,measurement,setting,value
C[Si](Cn1cncn1)(c1ccc(F)cc1)c1ccc(F)cc1,AC50,NCBI gene 100848466,25 µM (active)
C#CC(C)(C)NC(=O)c1cc(Cl)cc(Cl)c1,outcome,NCBI gene 100848466,inactive
same,outcome,[1],inactive
CCOP(=S)(OCC)Oc1ccc([N+](=O)[O-])cc1,AC50,NCBI gene 100848466,2.23 µM (active)
same,outcome,[1],inactive
CC(C)N(C(=O)SCC(Cl)=C(Cl)Cl)C(C)C,AC50,NCBI gene 100848466,36.8 µM (active)
same,outcome,[1],inactive
CCOP(=O)(OCC)Oc1cc(C)nc(C(C)C)n1,outcome,NCBI gene 100848466,inactive
same,outcome,[2],inactive
COc1ccc(C(=CC(=O)N2CCOCC2)c2ccc(Cl)cc2)cc1OC,outcome,[3],inactive
same,outcome,[1],inactive
same,outcome,[2],inactive
CCC(CC)Nc1c([N+](=O)[O-])cc(C)c(C)c1[N+](=O)[O-],AC50,NCBI gene 100848466,40.1 µM (active)
same,outcome,[1],inactive
CC(C1CC1)C(O)(Cn1cncn1)c1ccc(Cl)cc1 (stereo not drawn),outcome,NCBI gene 100848466,inactive
C=C(C)[C@H]1Cc2c(ccc3c2O[C@@H]2COc4cc(OC)c(OC)cc4[C@@H]2C3=O)O1,outcome,NCBI gene 100848466,inactive
same,outcome,[1],inactive
same,outcome,[2],inactive
CC[C@H](C)[C@H]1O[C@]2(C=C[C@@H]1C)C[C@@H]1C[C@@H](C/C=C(\C)[C@@H](O[C@H]3C[C@H](OC)[C@@H](O[C@H]4C[C@H](OC)[C@@H](NC)[C@H](C)O4)[C@H](C)O3)[C@@H](C)/C=C/C=C3\CO[C@@H]4[C@H](O)C(C)=C[C@@H](C(=O)O1)[C@]34O)O2,AC50,[3],26.4 µM (active)
same,AC50,[1],31 µM (active)
same,outcome,[4],inactive
same,outcome,[5],inactive
same,outcome,[6],inactive
FC(F)C(F)(F)OCC(Cn1cncn1)c1ccc(Cl)cc1Cl (stereo not drawn),AC50,[3],10.1 µM (active)
same,AC50,NCBI gene 100848466,25 µM (active)
CNC(=O)ON=C(SC)C(=O)N(C)C,outcome,NCBI gene 100848466,inactive
same,outcome,[1],inactive
same,outcome,[4],inactive
same,outcome,[7],inactive
same,outcome,[5],inactive
same,outcome,[6],inactive
CCc1cccc(C)c1N(C(=O)CCl)C(C)COC (stereo not drawn),outcome,[8],inactive
same,outcome,NCBI gene 100848466,inactive
same,AC50,[1],12.9 µM (active)
CCCSP(=O)(OCC)Oc1ccc(Br)cc1Cl (stereo not drawn),AC50,NCBI gene 100848466,20.1 µM (active)
same,AC50,[1],16 µM (active)
C#CCC1=C(C)C(OC(=O)C2C(C=C(C)C)C2(C)C)CC1=O (stereo not drawn),outcome,NCBI gene 100848466,inactive
same,outcome,[1],inactive
CCOC(=O)CC(SP(=O)(OC)OC)C(=O)OCC (stereo not drawn),outcome,NCBI gene 100848466,inactive
same,outcome,[1],inactive
CCCSP(=O)(OCC)SCCC,outcome,NCBI gene 100848466,inactive
same,outcome,[1],inactive
same,outcome,[2],inactive
